Results as given in the supplement of paper PMC10849652.
Of roughly 8,800 targets only a part is listed; those with a hit were picked by preference. About 0.5% of all pairs of compound and target were hits. A number with no mark means an inactive call.

Assays:
Assay in all cases: log2 fold change, soluble protein after heating vs DMSO (PISA); higher = thermal stabilisation; K562 lysate, 10 uM; active = over 0.2 and 3.5 SD of the protein, either way, in both replicates (recomputed)
[1] = compound: CN1CC[C@H](c2c(O)cc(O)c3c(=O)cc(-c4ccccc4Cl)oc23)[C@H](O)C1 [alvocidib]
Method in brief: (§1)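 A 30 min treatment with 10 μM compound was applied to crude K562 extract at 1 mg/mL protein in PBS pH 7.4 with 1 mM MgCl2. Heating for 3 min spanned 48°C-58°C, after which aliquots were pooled, adjusted to 0.5% NP-40 at 4°C and spun at 21,000xg for 90 min. TMTpro 16plex LC-MS/MS of the supernatant, with channel sums equalised, gave values recorded as log-two fold change in thermal stability against solvent controls, from duplicates.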

[2] = compound: CN1CCc2c(c3ccccc3n2Cc2ccc(C(=O)NO)cc2)C1 [Tubastatin A]
Method in brief: as §1

[3] = compound: CNC(=O)C1=CC=CC=C1NC2=NC(=NC=C2Cl)NC3=C(C=C(C=C3)N4CCOCC4)OC
Method in brief: as §1

[4] = compound: CNC(=O)c1ccc(Nc2ncc(C(F)(F)F)c(NCc3nccnc3N(C)S(C)(=O)=O)n2)cc1 [defactinib]
Method in brief: as §1

[5] = compound: CNc1nc(-c2ccc3c(N)n[nH]c3c2)cc(N2C[C@@H](C(=O)NC3CCCCC3)CC[C@H]2C)n1
Method in brief: as §1

[6] = compound: COC(=O)N[C@@H](C)CNc1nccc(-c2cn(C(C)C)nc2-c2cc(Cl)cc(NS(C)(=O)=O)c2F)n1 [encorafenib]
Method in brief: as §1

[7] = compound: COC(=O)[C@H](CCSC)NC(=O)C1=C(C=C(C=C1)NC[C@H](CS)N)C2=CC=CC=C2
Method in brief: as §1

[8] = compound: COc1cc(Nc2ncc3c(n2)-c2ccc(Cl)cc2C(c2c(F)cccc2OC)=NC3)ccc1C(=O)O [alisertib]
Method in brief: as §1

[9] = compound: COc1cc2nc(-c3cc(F)ccc3O)nc(N[C@@H]3CNC[C@H]3C(C)(C)O)c2cc1OC
Method in brief: as §1

[10] = compound: COc1cc2ncnc(Nc3ccc(F)c(Cl)c3)c2cc1OCCCN1CCOCC1 [gefitinib]
Method in brief: as §1

[11] = compound: CS(=O)(=O)CCNCc1ccc(-c2ccc3ncnc(Nc4ccc(OCc5cccc(F)c5)c(Cl)c4)c3c2)o1 [lapatinib]
Method in brief: as §1

[12] = compound: CS(=O)(=O)N1CCN(Cc2cc3nc(-c4cccc5[nH]ncc45)nc(N4CCOCC4)c3s2)CC1 [pictilisib]
Method in brief: as §1

[13] = compound: C[C@@H](Oc1cc(-c2cnn(C3CCNCC3)c2)cnc1N)c1c(Cl)ccc(F)c1Cl [crizotinib]
Method in brief: as §1

[14] = compound: C[C@H](C1=CC=C(C=C1)C(=O)NC2=C3C=CNC3=NC=C2)N
Method in brief: as §1

[15] = compound: C[C@H](Nc1ncnc2nc[nH]c12)c1cc2cccc(Cl)c2c(=O)n1-c1ccccc1 [duvelisib]
Method in brief: as §1

[16] = compound: Cc1cc(Nc2cc(CN3CCOCC3)c3nc(C)c(Cc4ccc(Cl)cc4F)n3n2)n[nH]1 [gandotinib]
Method in brief: as §1

[17] = compound: Cc1cc(Nc2cc(N3CCN(C)CC3)nc(Sc3ccc(NC(=O)C4CC4)cc3)n2)n[nH]1 [tozasertib]
Method in brief: as §1

[18] = compound: Cc1ccc(-n2nc(C(C)(C)C)cc2NC(=O)Nc2ccc(OCCN3CCOCC3)c3ccccc23)cc1 [doramapimod]
Method in brief: as §1

[19] = compound: Cc1ccc(NC(=O)c2ccc(CN3CC[C@H](N(C)C)C3)c(C(F)(F)F)c2)cc1Nc1nccc(-c2cncnc2)n1 [bafetinib]
Method in brief: as §1

[20] = compound: Cc1cccc(CC(=O)N2CCc3c2ccc(-c2cn(C)c4ncnc(N)c24)c3F)n1
Method in brief: as §1

Chain of UniProt P15923 (P15923 whole entry, looked up): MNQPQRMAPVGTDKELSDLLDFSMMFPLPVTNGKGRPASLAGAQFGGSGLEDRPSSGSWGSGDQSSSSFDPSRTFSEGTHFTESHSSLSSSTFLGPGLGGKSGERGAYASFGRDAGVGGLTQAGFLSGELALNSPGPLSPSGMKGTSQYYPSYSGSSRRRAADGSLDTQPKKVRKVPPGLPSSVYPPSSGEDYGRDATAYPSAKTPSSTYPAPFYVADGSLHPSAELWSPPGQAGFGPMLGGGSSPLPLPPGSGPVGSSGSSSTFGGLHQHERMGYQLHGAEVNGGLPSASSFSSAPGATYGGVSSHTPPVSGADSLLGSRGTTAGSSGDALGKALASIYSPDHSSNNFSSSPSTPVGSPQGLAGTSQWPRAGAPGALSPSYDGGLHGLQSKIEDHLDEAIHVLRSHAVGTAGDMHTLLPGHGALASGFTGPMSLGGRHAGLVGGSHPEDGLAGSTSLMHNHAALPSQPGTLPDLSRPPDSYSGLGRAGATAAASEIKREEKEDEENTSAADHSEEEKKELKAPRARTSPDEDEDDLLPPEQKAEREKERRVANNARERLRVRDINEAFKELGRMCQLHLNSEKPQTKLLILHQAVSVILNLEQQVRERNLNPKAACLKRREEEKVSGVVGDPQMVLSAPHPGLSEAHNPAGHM
Chain of UniProt Q12788 (Q12788 whole entry, looked up): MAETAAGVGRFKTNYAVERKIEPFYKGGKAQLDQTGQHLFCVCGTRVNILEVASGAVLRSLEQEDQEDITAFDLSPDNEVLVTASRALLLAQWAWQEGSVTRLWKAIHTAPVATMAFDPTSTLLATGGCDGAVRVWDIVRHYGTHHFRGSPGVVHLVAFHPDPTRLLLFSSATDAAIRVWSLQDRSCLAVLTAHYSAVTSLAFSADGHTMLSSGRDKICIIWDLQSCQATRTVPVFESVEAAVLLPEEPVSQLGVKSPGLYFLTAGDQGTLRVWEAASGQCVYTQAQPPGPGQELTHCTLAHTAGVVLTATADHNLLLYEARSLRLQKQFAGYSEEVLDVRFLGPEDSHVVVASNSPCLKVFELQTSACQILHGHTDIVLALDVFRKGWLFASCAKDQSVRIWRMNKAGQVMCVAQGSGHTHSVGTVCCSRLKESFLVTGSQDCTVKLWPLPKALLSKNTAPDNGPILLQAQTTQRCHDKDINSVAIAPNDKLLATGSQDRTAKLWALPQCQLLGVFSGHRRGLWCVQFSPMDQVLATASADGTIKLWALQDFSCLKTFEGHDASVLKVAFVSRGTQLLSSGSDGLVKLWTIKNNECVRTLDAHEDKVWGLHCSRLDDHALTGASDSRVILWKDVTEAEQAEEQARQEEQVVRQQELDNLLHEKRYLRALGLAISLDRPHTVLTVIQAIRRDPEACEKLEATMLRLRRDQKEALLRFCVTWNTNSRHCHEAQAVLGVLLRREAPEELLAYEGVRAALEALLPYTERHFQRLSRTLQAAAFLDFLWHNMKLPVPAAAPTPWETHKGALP
Chain of UniProt Q0IIM8 (Q0IIM8 whole entry, looked up): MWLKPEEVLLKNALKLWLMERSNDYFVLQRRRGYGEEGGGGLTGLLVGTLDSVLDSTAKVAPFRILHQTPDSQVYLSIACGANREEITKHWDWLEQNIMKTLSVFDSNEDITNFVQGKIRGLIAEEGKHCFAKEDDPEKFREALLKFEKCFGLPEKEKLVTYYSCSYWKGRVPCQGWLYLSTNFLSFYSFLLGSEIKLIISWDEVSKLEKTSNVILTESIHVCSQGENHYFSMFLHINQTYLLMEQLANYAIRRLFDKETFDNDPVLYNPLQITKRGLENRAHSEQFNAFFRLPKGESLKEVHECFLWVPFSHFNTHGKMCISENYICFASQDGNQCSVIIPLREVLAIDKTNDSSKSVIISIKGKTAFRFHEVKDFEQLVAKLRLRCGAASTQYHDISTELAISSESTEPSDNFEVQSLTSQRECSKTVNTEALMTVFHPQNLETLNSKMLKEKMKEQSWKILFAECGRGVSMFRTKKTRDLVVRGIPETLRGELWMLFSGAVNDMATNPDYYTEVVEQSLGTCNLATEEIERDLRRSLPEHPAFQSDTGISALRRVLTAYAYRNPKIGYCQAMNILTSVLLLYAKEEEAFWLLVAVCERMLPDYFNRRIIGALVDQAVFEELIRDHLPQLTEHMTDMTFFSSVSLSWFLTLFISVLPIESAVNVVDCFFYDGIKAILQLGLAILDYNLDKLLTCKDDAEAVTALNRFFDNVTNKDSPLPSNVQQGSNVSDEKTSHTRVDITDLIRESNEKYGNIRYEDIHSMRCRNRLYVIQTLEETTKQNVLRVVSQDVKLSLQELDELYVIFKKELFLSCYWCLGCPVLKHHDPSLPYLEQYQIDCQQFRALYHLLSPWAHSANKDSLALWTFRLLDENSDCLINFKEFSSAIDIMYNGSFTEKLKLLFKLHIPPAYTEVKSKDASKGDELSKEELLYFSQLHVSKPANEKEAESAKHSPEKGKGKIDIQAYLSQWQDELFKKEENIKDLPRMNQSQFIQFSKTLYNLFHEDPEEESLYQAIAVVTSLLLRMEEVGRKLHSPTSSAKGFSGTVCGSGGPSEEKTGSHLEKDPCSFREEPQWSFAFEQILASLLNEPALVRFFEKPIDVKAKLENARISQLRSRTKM
Chain of UniProt P06753 (P06753 whole entry, looked up): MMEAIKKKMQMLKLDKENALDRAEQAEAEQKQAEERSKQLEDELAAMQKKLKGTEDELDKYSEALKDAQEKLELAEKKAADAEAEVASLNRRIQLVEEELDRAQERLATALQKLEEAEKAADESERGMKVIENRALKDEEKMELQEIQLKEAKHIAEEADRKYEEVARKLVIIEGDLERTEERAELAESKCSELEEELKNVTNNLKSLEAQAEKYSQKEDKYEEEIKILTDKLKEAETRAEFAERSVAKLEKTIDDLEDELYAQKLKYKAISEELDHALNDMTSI
Chain of UniProt Q9UNY4 (Q9UNY4 whole entry, looked up): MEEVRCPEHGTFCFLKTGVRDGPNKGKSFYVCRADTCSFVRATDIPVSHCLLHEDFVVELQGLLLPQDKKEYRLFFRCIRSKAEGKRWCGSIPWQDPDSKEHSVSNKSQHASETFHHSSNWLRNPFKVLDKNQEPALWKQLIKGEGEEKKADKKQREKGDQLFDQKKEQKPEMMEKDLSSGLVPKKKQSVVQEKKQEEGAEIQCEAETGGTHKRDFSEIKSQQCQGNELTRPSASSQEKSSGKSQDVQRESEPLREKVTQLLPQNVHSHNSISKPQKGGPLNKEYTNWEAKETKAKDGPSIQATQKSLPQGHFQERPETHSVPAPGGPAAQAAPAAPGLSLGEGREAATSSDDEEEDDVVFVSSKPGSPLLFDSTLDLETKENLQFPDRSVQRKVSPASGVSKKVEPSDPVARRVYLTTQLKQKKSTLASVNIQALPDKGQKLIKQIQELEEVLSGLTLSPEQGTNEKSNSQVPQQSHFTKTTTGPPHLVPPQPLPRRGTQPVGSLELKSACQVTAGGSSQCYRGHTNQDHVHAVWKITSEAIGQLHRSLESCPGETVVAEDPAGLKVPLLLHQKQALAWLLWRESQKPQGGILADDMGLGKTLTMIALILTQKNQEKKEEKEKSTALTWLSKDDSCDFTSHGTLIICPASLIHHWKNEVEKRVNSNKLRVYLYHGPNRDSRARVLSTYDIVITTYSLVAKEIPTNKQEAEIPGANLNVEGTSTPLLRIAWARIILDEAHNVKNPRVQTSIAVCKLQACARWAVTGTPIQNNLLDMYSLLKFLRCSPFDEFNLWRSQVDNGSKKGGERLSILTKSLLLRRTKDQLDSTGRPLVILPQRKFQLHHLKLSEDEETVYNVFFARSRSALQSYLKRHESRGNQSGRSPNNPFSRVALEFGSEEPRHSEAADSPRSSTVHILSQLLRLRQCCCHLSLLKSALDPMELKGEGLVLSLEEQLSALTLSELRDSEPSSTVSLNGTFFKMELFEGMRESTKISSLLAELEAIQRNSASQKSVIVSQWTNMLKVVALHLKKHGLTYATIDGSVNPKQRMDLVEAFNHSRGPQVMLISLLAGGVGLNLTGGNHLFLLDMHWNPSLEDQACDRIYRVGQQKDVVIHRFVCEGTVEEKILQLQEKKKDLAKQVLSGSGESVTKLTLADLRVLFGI
Chain of UniProt P62256 (P62256 whole entry, looked up): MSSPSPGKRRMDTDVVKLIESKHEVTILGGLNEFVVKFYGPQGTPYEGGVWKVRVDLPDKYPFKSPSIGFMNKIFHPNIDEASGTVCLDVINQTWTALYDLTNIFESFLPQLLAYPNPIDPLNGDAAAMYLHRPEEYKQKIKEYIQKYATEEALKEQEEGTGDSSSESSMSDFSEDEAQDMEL
Chain of UniProt Q9Y5K5 (Q9Y5K5 whole entry, looked up): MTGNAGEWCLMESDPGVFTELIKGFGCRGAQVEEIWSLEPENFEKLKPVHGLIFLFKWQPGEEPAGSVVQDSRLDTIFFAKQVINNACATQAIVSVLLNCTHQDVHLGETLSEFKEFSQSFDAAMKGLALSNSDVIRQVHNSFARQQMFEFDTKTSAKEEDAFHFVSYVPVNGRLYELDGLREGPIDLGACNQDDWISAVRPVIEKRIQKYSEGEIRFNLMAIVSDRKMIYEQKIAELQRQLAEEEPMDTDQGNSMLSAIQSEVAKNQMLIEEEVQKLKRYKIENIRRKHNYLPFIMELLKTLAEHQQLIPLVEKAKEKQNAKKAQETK
Chain of UniProt Q8N511 (Q8N511 whole entry, looked up): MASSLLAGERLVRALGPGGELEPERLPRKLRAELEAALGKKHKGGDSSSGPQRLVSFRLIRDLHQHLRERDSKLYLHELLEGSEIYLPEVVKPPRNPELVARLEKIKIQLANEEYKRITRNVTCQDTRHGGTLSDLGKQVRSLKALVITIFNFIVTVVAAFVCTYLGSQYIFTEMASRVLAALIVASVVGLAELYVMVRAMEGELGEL
Chain of UniProt P67936 (P67936 whole entry, looked up): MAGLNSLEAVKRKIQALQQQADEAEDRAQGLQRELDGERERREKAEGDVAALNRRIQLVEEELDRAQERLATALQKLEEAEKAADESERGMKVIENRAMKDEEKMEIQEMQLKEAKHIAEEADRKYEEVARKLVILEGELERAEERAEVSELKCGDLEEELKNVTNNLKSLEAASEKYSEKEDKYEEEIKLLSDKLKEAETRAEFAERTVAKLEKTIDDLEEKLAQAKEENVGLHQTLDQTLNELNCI

Row | Target | log2 fold change [1] | log2 fold change [2] | log2 fold change [3] | log2 fold change [4] | log2 fold change [5] | log2 fold change [6] | log2 fold change [7] | log2 fold change [8] | log2 fold change [9] | log2 fold change [10] | log2 fold change [11] | log2 fold change [12] | log2 fold change [13] | log2 fold change [14] | log2 fold change [15] | log2 fold change [16] | log2 fold change [17] | log2 fold change [18] | log2 fold change [19] | log2 fold change [20]
1 | TTC38 (UniProt Q5R3I4) | 0.121 | -0.013 | 0.004 | 0.001 | 0.034 | -0.045 | 0.013 | -0.046 | -0.018 | -0.069 | -0.034 | -0.029 | 0.031 | 0.213 | -0.022 | -0.116 | -0.011 | 0.301 (active) | 0.065 | -0.186
2 | TPM1 isoform 4 (UniProt P09493) | 0.017 | 0.073 | -0.013 | -0.031 | -0.12 | 0.02 | -0.088 | 0.035 | -0.012 | 0.008 | 0.032 | -0.051 | 0.001 | 0.061 | -0.029 | -0.142 | 0.013 | 0.012 | 0.011 | -0.142
3 | TPM3 isoform 2 (UniProt P06753) | 0.03 | 0.033 | -0.012 | 0 | -0.144 | 0 | -0.071 | 0 | -0.024 | 0.059 | -0.012 | 0.021 | 0.093 | 0.095 | 0.003 | -0.169 | 0.067 | 0.02 | 0.055 | -0.152
4 | TTC27 (UniProt Q6P3X3) | 0.012 | -0.148 | -0.049 | 0.023 | -0.007 | 0.028 | 0.057 | 0.027 | 0.012 | 0.02 | -0.01 | 0.005 | -0.041 | -0.033 | 0.04 | -0.129 | 0.004 | 0.048 | -0.066 | 0.04
5 | TRAF2 isoform 2 (UniProt Q12933) | -0.006 | -0.006 | 0.025 | -0.013 | 0.01 | 0.004 | -0.198 | 0.003 | -0.007 | -0.04 | -0.032 | 0.004 | -0.032 | -0.047 | 0.006 | -0.045 | 0.007 | 0.005 | -0.011 | 0.053
6 | TTF2 (UniProt Q9UNY4) | -0.018 | -0.055 | 0.05 | 0.069 | 0.005 | -0.018 | -0.01 | 0.005 | 0.056 | 0.002 | 0.028 | -0.048 | -0.104 | -0.052 | 0 | 0 | 0.019 | 0.053 | -0.02 | 0.102
7 | UCHL5 isoform 3 (UniProt Q9Y5K5) | -0.009 | -0.063 | 0.008 | -0.024 | -0.011 | -0.004 | 0.088 | -0.026 | -0.012 | -0.014 | 0.042 | -0.029 | 0.022 | 0.121 | -0.01 | -0.044 | -0.007 | -0.015 | -0.019 | -0.02
8 | TELO2 (UniProt Q9Y4R8) | -0.01 | -0.164 | 0.035 | -0.008 | -0.036 | 0.003 | 0.139 | 0.008 | -0.009 | 0.011 | -0.016 | -0.01 | -0.053 | -0.038 | -0.015 | -0.087 | -0.012 | 0.037 | -0.054 | 0.056
9 | TCF3 (UniProt P15923) | -0.039 | -0.066 | 0.034 | 0.089 | 0.19 | 0.135 | -0.051 | 0.047 | 0.027 | 0.023 | 0.014 | 0.014 | 0.066 | -0.042 | 0.22 (active) | 0.053 | -0.013 | -0.031 | -0.036 | -0.032
10 | TBL3 (UniProt Q12788) | -0.019 | -0.08 | 0.014 | 0.016 | 0.01 | -0.021 | 0.072 | 0.015 | 0.006 | -0.123 | -0.022 | -0.027 | -0.017 | -0.028 | -0.009 | -0.05 | -0.008 | -0.024 | -0.019 | 0.04
11 | UBE2H (UniProt P62256) | 0.11 | 0.076 | -0.03 | 0.025 | -0.061 | 0.001 | -0.01 | 0.004 | -0.029 | 0.044 | 0.002 | -0.022 | 0.011 | 0.174 | 0.016 | -0.172 | 0.024 | 0.003 | 0.009 | -0.188
12 | TMEM199 (UniProt Q8N511) | -0.032 | 0.097 | -0.035 | -0.023 | -0.001 | -0.011 | -0.093 | 0 | -0.007 | 0.001 | -0.034 | -0.035 | 0.062 | -0.053 | 0.051 | 0.016 | 0.074 | -0.068 | -0.016 | 0.099
13 | TBC1D8B (UniProt Q0IIM8) | -0.134 | 0.051 | -0.017 | -0.057 | 0.078 | -0.032 | 0.033 | 0.11 | 0.026 | 0.008 | 0 | -0.072 | 0.013 | -0.229 | 0.007 | 0.176 | -0.011 | 0.014 | 0.03 | 0.097
14 | TPM4 (UniProt P67936) | -0.016 | 0.074 | -0.021 | 0.019 | 0.022 | 0.028 | -0.028 | -0.105 | 0.012 | 0.033 | -0.002 | -0.043 | 0.003 | -0.001 | -0.021 | 0.039 | -0.098 | -0.029 | -0.055 | -0.018
15 | UBAP2L isoform 5 (UniProt Q14157) | 0.019 | 0.008 | 0.007 | 0.016 | 0.038 | 0.041 | -0.002 | 0.027 | 0.022 | -0.031 | -0.022 | -0.116 | 0.099 | -0.002 | -0.047 | 0.034 | -0.049 | -0.121 | -0.015 | -0.026
